Where “and” joins values, the source holds several entries; their conditions need not be identical. Equal entries are not always repeated. Results filed as inconclusive are left out. Where a call stands in place of a potency, no number is given. Calls of active or inactive are those of the source. Calls follow the shape of the dose curve; as a rule, active = well fitted cell-killing curve with a large enough effect in the repeat runs; inconclusive = weak or mixed curves, or effect the other way; inactive = no such curve, though single readings can be large or run the other way.
Test: qHTS assay to identify small molecule antagonists of the peroxisome proliferator-activated receptor gamma (PPARg) signaling pathway - cell viability counter screen (AID 743194); also: nearly all actives have a fitted effect of over 55% in size
Details: PPARg-bla HEK293H viability, CellTiter-Glo luminescence, 17 h, co-treated with 50 nM rosiglitazone; series mostly up to 62.6 µM
Description: U.S. Tox21 Program National Center for Advancing Translational Sciences [NCATS] NIH Chemical Genomics Center [NCGC] U.S. Environmental Protection Agency [EPA] National Institutes of Environmental Health Sciences [NIEHS] National Toxicology Program [NTP] U.S. Food and Drug Administration [FDA] Tox21 Assay Overview: The peroxisome proliferator-activated receptors (PPARs) are lipid-activated transcription factors of the nuclear receptor superfamily with three distinct subtypes namely PPAR alpha, PPAR delta (also called PPAR beta) and PPAR gamma (PPARg). All these subtypes heterodimerize with Retinoid X receptor (RXR) and these heterodimers regulate transcription of various genes. PPAR-gamma receptor (glitazone receptor) is involved in the regulation of glucose and lipid metabolism. To identify the compounds that activate PPAR-gamma signaling, GeneBLAzer PPAR gamma UAS-bla HEK293H cell line (Invitrogen, Carlsbad, CA, USA) containing a beta-lactamase reporter gene under the control of an Upstream Activator Sequence (UAS) was used to screen the Tox21 compound library. The cytotoxicity of the Tox21 compound library against the PPARg-bla cell line was tested in parallel by measuring the cell viability using CellTiter-Glo assay in the same wells.
Tox21 Assay Protocol Summary: PPARg-bla cells were dispensed at 3000 cells/5uL/well in 1536-well black wall/clear bottom plates using a Multidrop Combi (Thermo Fisher Scientific, Waltham, MA) dispenser. After the assay plates were incubated at 37 C and 5% CO2 for 5 h, 23 nL of compounds dissolved in DMSO, positive controls or DMSO only was transferred to the assay plate by a Pintool station (Kalypsys, San Diego, CA), followed by addition of 1ul Rosiglitazone (50 nM, final concentration in the wells). The assay plates were incubated at 37 C for 17 h, and then 1 uL of LiveBLAzerTM B/G FRET substrate was added using a Bioraptr Flying Reagent Dispenser (FRD) workstation (Beckman Coulter, Indianapolis, IN, USA). The assay plates were incubated at room temperature for 1 h and fluorescence intensity was measured by an Envision plate reader (PerkinElmer, Shelton, CT). For cell viability readout that measures cytotoxicity, 4 ul/well of CellTiter-Glo reagent was added into the assay plates using a Flying Reagent Dispenser. After 30 min incubation at room temperature, the luminescence intensity in the plates was measured using a ViewLux plate reader (PerkinElmer).
Potency is read from the fitted curve at half-maximal effect.

SMILES	Potency
Cc1ccc2ccc3cccc4ccc1c2c34	inactive
Nc1ncnc2c1ncn2[C@@H]1O[C@H](COP(=O)(O)O)[C@@H](O)[C@H]1O	inactive
CCCCCCOc1cc(C)c(O)c(C)c1C	inactive
COc1cc(C(C)C)c2c(c1)S(=O)(=O)N(COc1cc(=O)n3cccc(OCCN4CCCCC4)c3n1)C2=O	inactive
O=C(Nc1ccc(Cl)c(Cl)c1)c1cc(Cl)cc(Cl)c1O	0.49 µM (active)
O[C@@H](c1cc(C(F)(F)F)nc2c(C(F)(F)F)cccc12)[C@H]1CCCCN1	29.8 µM (active)
CC(C)(C)C1=CC(=O)C=C(C(C)(C)C)C1=O	24.6 µM (active)
CCCCC(CC)COC(=O)c1ccc(O)cc1 (stereo not given)	48.8 µM (active)
CCCN(CCc1cccs1)[C@H]1CCc2c(O)cccc2C1	inactive
CCOC(=O)COc1ccc(C)cc1	inactive
CC(C)N=C(N)/N=C(\N)Nc1ccc(Cl)cc1	inactive
O=C1NC2CCCCN2C12CCN(CCCN1c3ccccc3CCc3ccc(Cl)cc31)CC2 (stereo not given)	26.6 µM (active)
CCN=C1C=CC(=C(c2ccc(N(CC)CC)cc2)c2ccc(N(CC)CC)cc2)c2ccccc21	0.154 µM (active)
CCCCCCCCCCCCOC(=O)c1cc(O)c(O)c(O)c1	43.6 µM (active)
CC1=C(/C=C/C(C)=C/C=C/C(C)=C/C(=O)Nc2ccc(O)cc2)C(C)(C)CCC1	inactive
CCCCNc1c(C(=O)OCC)c(C)nc2c1cnn2CC	inactive
C[C@@]12C(=O)OC(=O)[C@]1(C)C1CCC2O1	inactive
c1ccc(Sc2ccccc2)cc1	inactive
COc1cc(C=C2CCC/C(=C\c3ccc(O)c(OC)c3)C2=O)ccc1O	21.1 µM (active)
CN(C)CCCN1c2ccccc2CCc2ccccc21	inactive

SMILES	Potency
COC(=O)CC(C)CCC=C(C)C (stereo not given)	inactive
CCCCCCCOC(=O)c1ccc(O)cc1	inactive
C[C@H]1O[C@@H](O[C@H]2[C@@H](O)C[C@H](O[C@H]3[C@@H](O)C[C@H](O[C@H]4CC[C@@]5(C)[C@H](CC[C@@H]6[C@@H]5C[C@@H](O)[C@]5(C)[C@@H](C7=CC(=O)OC7)CC[C@]65O)C4)O[C@@H]3C)O[C@@H]2C)C[C@H](O)[C@@H]1O	21.9 nM (active) and 4.8 nM (active)
NC(=O)C(=O)N/N=C/c1ccc([N+](=O)[O-])o1	inactive
COCC(=O)O[C@]1(CCN(C)CCCc2nc3ccccc3[nH]2)CCc2cc(F)ccc2[C@@H]1C(C)C	29.8 µM (active)
C1CC(COCC2CO2)CCC1COCC1CO1 (stereo not given)	inactive
CC(NCCC(c1ccccc1)c1ccccc1)c1ccccc1 (stereo not given)	23.7 µM (active)
CC1=C(/C=C/C(C)=C/C=C/C(C)=C\C=O)C(C)(C)CCC1	inactive
CCCCCCCCCCCCCC[n+]1ccccc1	17.4 µM (active)
O=Cc1ccc(F)cc1	inactive
CCC(C)(C)c1cc(O)c(C(C)(C)CC)cc1O	21.9 µM (active)
CN(C)CCOC(c1ccccc1)c1ccccc1 (tested in a mixture with another compound)	inactive
Cc1cccc(Br)c1	inactive
CCN(CC)c1ccc(N)cc1	inactive
CC(COC(=O)c1ccccc1)OC(=O)c1ccccc1 (stereo not given)	inactive
Cn1cnc2ncnc(N)c21	inactive
COC(=O)C1=C(C)NC(C)=C(C(=O)OCCCN2CCC(c3ccccc3)(c3ccccc3)CC2)C1c1cccc([N+](=O)[O-])c1 (stereo not given)	33.5 µM (active)
CCCCCCCC/C=C/CCCOC(C)=O	inactive
CC(C)(C)CC(C)(C)c1ccccc1O	43.9 µM (active)
CCC(C)c1cc([N+](=O)[O-])cc([N+](=O)[O-])c1OC(=O)OC(C)C (stereo not given)	49 µM (active)
